Shown are actives, neighbours in structure and some others; about 10% of the full set was active somewhere.
JMJD2A Tudor = JMJD2A Tudor domain (human) inhibition | Potency, µM (series often up to 114 µM), most hits filed as inhibitors | O75164 | AlphaScreen JMJD2A-Tudor / H3K4me3 peptide binding | 4.4% of 390,000 active; note: nearly all actives have a fitted effect of over 50% in size
CtBP-E1A blk = blocks the CtBP interaction with E1A; AlphaScreen GST-E1A/His-CtBP binding, 1536-well; stronger effect = lower value; activity change, % (test concentration not listed); 0.49% of 340,000 active; AID 651724; in the data active = activity change below about -65%; inconclusive = mostly about -30% to -63%
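Steps: dispense buffer (Tris pH 8.0, NaCl 300 mM, TCEP 1 mM, BSA, Tween 20); add 5X protein mix (GST-E1A, His-CtBP, 125 nM each); pin 23 nL compound; 2 h at 37 °C, dark; add 5X beads (50 ug/mL); 1 h; read.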
G9a block = G9a (human) methyltransferase inhibition; G9a H3K9 monomethylation, AlphaScreen, 2 h; 8.8% of 350,000 active; Potency, µM (titrated, usually from 102 µM), hits mostly inhibitors; note: nearly all actives have a fitted effect of over 75% in size
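AlphaScreen read-out: biotin-H3K9 peptide (500 nM) methylation by 20 nM enzyme with 20 uM SAM, 2 h at room temperature after 15 min compound preincubation; anti-monomethyl H3K9 antibody plus donor/acceptor beads, 10 min dark.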
BAZ2B inh = inhibitors of human BAZ2B bromodomain | Q9UIF8 | AlphaScreen BAZ2B-H3K14Ac peptide displacement | Potency, µM (doses to about 114 µM), hits mostly inhibitors | 4.4% of 360,000 active | AID 504333; note: nearly all actives have a fitted effect of over 60% in size
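BAZ2B 50 nM plus b-H3(5-23)K14Ac 50 nM, PBS pH 7.4/0.01% Tween-20, 30 min RT; compound added (max 110 uM), 30 min RT; streptavidin donor/Ni-chelate acceptor beads 10 ug/mL final, 20 min dark; AlphaScreen read.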
Six1-Eya2 blk = Six1/Eya2 interaction inhibition | AlphaScreen GST-Six1/His-Eya2 binding, biochemical; stronger effect = lower value | activity change, % (test concentration not listed) | 0.56% of 360,000 active; in the data active = activity change below about -65%; inconclusive = mostly about -30% to -63%
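Compounds are tested against tagged Six1 and Eya2 proteins bridged by glutathione donor and nickel acceptor beads; after a one-hour incubation at 37 °C without light, AlphaScreen emission is recorded.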
HP1b binding inh = HP1-beta chromodomain-methylated histone interaction inhibition | Potency, µM (highest dose often 114 µM), actives largely listed as inhibitors | AlphaScreen HP1-beta / biotin-H3K9me3 peptide binding | 0.56% of 390,000 active; note: nearly all actives have a fitted effect of over 70% in size
Target sequence (P83916 whole entry, looked up): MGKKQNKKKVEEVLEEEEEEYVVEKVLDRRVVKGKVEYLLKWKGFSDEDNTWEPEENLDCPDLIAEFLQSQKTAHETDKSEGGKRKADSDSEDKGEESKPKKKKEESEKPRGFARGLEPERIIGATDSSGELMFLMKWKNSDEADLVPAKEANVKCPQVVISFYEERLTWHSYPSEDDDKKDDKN
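HP1-beta protein (50 nM final) preincubated 30 min at room temperature with biotinylated H3(1-18)K9me3 peptide (50 nM) in PBS pH 7.4, 0.01% Tween-20, then compound added for 30 min. AlphaScreen streptavidin donor/nickel chelate acceptor beads (10 ug/mL final), 30 min dark, luminescence read.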
JMJD2E inh-1 = inhibitors of human JMJD2E demethylase, 8HQ series round 1; shares compounds with BAZ2B inh; JMJD2E demethylase, FDH-coupled NADH fluorescence; Potency, µM (titrated, usually from 57 µM), most hits filed as inhibitors; 89% of 130 active; AID 493212
Target sequence (B2RXH2 1-337 limits assumed): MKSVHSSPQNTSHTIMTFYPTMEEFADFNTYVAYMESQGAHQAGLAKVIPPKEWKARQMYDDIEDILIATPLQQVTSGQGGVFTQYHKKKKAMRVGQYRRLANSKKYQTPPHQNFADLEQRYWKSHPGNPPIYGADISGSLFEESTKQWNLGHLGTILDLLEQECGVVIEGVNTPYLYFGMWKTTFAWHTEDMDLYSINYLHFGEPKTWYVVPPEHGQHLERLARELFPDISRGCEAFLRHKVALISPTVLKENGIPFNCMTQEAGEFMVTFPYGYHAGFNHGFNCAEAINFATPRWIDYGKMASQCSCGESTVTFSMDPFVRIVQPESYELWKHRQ
JMJD2E inh-2 = confirmation of inhibitors of human JMJD2E demethylase. 93% of 140 active. Potency, µM (highest dose often 56.8 µM), actives largely listed as inhibitors. Recombinant JMJD2E, FDH-coupled NADH fluorescence (FDH is formaldehyde dehydrogenase). AID 2677. shares compounds with JMJD2A Tudor
FDH inh = counter-screen for JMJD2E inhibitors: Pseudomonas putida formaldehyde dehydrogenase | shares compounds with JMJD2A Tudor | FDH enzyme assay, NADH fluorescence kinetic | Potency, µM (titrated, usually from 56.7 µM), hits mostly inhibitors | 10% of 140 active
JMJD2E MS inh = blocks demethylation by human JMJD2E in a MALDI-TOF-MS assay; shares compounds with JMJD2A Tudor; recombinant JMJD2E demethylation, MALDI-TOF-MS; Potency, µM, hits mostly inhibitors; 90% of 45 active; AID 2688;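 active = compounds whose IC50 for blocking JMJD2E demethylation is below 100 µM; inconclusive = dose dependent effect but IC50 above 100 µM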
Hits are given with their value; n = inactive; u = inconclusive; x = not tested or not shown; [ ] = remark or other dose. Unless noted, calls come from the whole dose curve; as a rule, active = well fitted inhibition curve with a large enough effect; inconclusive = small, poorly fitted or top-dose-only effect; inactive = no such curve, though single readings can be large or run the other way.

SMILES	JMJD2A Tudor	CtBP-E1A blk	G9a block	BAZ2B inh	Six1-Eya2 blk	HP1b binding inh	JMJD2E inh-1	JMJD2E inh-2	FDH inh	others
COC(=O)c1ccc(O)c2ncccc12	x	x	x	x	x	x	20µM	20µM	n
Cc1ccc(OCCn2cc(/C=C3\C(=O)NN(c4ccccc4)C3=O)c3ccccc32)cc1	u	n	n	u	n	n	x	x	x
CCOC1=C2[C@@H](CN(S(=O)(=O)c3ccc(C)cc3)[C@H]2c2cccc3ccccc23)[C@H]2C(=O)N(C3CCCCC3)C(=O)[C@H]2C1	x	n	x	x	n	x	x	x	x
Oc1ccc(CNc2ccccc2Br)c2cccnc12	50µM	x	x	x	x	x	3.5µM	3.5µM	n	JMJD2E MS inh=24
O=C(CSc1nnnn1C1CCCCC1)Nc1ccccc1F	n	n	x	n	n	n	x	x	x
Oc1cc(-c2ccc(N3CCCCC3)nc2)cc2cccnc12	n	x	n[12.7 µM]	n	x	n	26µM	32µM	n
Oc1ccc(COC2CCCC2)c2cccnc12	x	x	n[12.7 µM]	13µM	x	x	6.3µM	6.3µM	n
Cc1ccccc1Nc1c(-c2ccc(Cl)s2)nc2c(C)cccn12	u	x	n	u	x	u	x	x	x
CN1CCN(C2CCN(Cc3ccc(O)c4ncccc34)CC2)CC1	45µM	x	n[2.33 µM]	8.9µM	x	n	3.2µM	3.2µM	n
COc1ccc(-c2cc(C(=O)NCCCn3ccnc3)c3ccccc3n2)c(OC)c1	n	n	n	n	n	n	x	x	x
CN(C)c1ccc(-c2cc(O)c3ncccc3c2)cc1	u	x	n[12.7 µM]	n	x	n	16µM	16µM	n
O=C1OC(c2ccccc2)(c2ccccc2)N2CCN(C(=O)NCc3ccc(F)cc3)CC12 (stereo not given)	n	x	x	x	x	x	x	x	x
Cc1ccc2[nH]c(=O)c(CNC(C)(C)C)cc2c1	n	n	u	n	n	n	x	x	x
CC1=CSC2=NC(=O)/C(=C\c3cccn3-c3ccccc3)C(=N)N12	u	n	n	n	n	n	x	x	x
Nc1nc2ccccc2n1/N=C/c1cccnc1	n	n	x	x	n	n	x	x	x
Oc1cccc2c(-c3nn[nH]n3)ccnc12	13µM	x	n[12.7 µM]	3.2µM	x	n	18µM	10µM	n	JMJD2E MS inh=18
CC(C)Oc1cc(F)ccc1-c1cc(C(=O)NCc2ccccn2)[nH]n1	x	n	x	x	n	x	x	x	x
Oc1ccc(CNc2ccc(F)cc2Cl)c2cccnc12	56µM	x	x	x	x	x	5.8µM	1.1µM	n	JMJD2E MS inh=16
CN(C)CCCNC(=O)c1ccc(-c2cc(O)c3ncccc3c2)cc1	20µM	x	n[12.7 µM]	7.1µM	x	n	32µM	16µM	n
NC(=O)c1ccnc2c(O)cccc12	22µM	x	n[0.501 µM]	1.8µM	x	n	3.2µM	u	n
CN1CCN(Cc2cc(COCc3ccccc3)c3cccnc3c2O)CC1	18µM	-94	u	10µM	-89	n	6.3µM	6.3µM	n
CC1=NN(C(N)=S)C(=O)C1N=Nc1ccc(Br)cc1 (stereo not given)	n	n	x	n	n	n	x	x	x
O=C(NCc1ccc2c(c1)CCN2C(=O)c1ccncc1)c1ccccc1Cl	n	x	n	n	x	n	x	x	x
Oc1ccc(CNc2cccc(F)c2)c2cccnc12	56µM	x	x	x	x	x	1.1µM	1.1µM	n	JMJD2E MS inh=14
COc1cc(N)c2ncccc2c1Cl	n	n	x	x	n	n	x	x	x
CC(Oc1ccc2c3c(c(=O)oc2c1)CCCC3)C(=O)NCc1ccncc1 (stereo not given)	n	n	x	n	n	n	x	x	x
CCO/C=C1/C(=O)N(CC)c2ccccc21	n[11.4 µM]	n	u	n	n	n	x	x	x
Oc1ccc(CCc2c(F)cccc2F)c2cccnc12	n	x	x	x	x	x	8.1µM	13µM	n	JMJD2E MS inh=39
CC(C)c1ccc(N2C(=O)CSC23C(=O)N(Cc2ccccc2F)c2ccccc23)cc1 (stereo not given)	n	x	n	n	x	n	x	x	x
COc1ccccc1Nc1ncc2c(n1)CCN(Cc1cc(F)cc(F)c1)C2	n	x	n[12.7 µM]	n	x	n	x	x	x

Bioassay records from PubChem.
